Data on two sequences can be found in publication PMC7862700, “An all-to-all approach to the identification of sequence-specific readers for epigenetic DNA modifications on cytosine”.

Common to all, as to assay: DAPPL (digital affinity profiling via proximity ligation, sequencing); 10 mM Tris-HCl pH 7.5, 50 mM NaCl, 1 mM DTT, 4% glycerol, room temperature, 30 min; GST-TFs on glutathione beads, 16-mer random dsDNA library, 0.1% formaldehyde crosslink after washing; high values mean tight binding
For assay [1], the target named is T1, FLI1 (Homo sapiens, UniProt Q01543 1-452).
T1 sequence: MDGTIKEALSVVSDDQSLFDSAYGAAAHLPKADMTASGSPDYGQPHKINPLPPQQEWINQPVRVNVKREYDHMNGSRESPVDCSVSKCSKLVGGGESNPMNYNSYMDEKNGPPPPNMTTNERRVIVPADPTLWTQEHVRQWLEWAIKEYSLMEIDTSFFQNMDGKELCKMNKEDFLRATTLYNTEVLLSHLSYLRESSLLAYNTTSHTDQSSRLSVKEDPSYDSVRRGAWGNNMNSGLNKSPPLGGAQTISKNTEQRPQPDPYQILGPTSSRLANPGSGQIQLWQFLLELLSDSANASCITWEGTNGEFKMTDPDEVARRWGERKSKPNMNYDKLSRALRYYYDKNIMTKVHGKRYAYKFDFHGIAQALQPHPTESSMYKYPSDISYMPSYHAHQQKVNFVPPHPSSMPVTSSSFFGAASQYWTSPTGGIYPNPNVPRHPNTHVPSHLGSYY
The settings on record: protein: recombinant; tags: N-terminal GST; dsDNA, one strand shown. Summed up:
(§1)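 The binding signal reported is, for every hexamer, its read frequency for a factor over its read frequency for the tag-only sample. Reads came from pools of yeast-expressed, GST-fused human transcription factors on glutathione beads, barcoded with DNA and mixed with that sample, which were incubated with 200 nmole of a random double-stranded 16-mer DNA library in Tris/NaCl/DTT/glycerol buffer at room temperature for 30 min. After washing, the pools were crosslinked with 0.1% formaldehyde, proximity-ligated with BsaI/T4 ligase for 1 h at 37 °C, PCR-amplified and sequenced on an Illumina NextSeq500.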

Assay [2] has as its target T2, ELK1 (Homo sapiens, UniProt P19419 1-428).
T2 sequence: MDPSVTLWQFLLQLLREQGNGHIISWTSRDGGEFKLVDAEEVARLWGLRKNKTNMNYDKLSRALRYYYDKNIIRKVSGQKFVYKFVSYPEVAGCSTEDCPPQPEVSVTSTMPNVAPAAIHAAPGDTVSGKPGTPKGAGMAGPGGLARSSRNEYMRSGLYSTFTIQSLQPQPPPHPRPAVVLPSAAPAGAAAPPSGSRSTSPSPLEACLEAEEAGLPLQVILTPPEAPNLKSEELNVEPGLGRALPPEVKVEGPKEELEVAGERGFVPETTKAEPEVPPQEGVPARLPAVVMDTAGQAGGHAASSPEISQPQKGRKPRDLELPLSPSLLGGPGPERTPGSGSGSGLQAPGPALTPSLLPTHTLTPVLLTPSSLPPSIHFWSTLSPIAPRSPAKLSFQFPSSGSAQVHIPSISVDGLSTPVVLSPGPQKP
The settings on record: protein: recombinant; tags: N-terminal GST; dsDNA, one strand shown. Summed up:
as §1

The target in assay [3] is T3, GABPA (Homo sapiens, UniProt Q06546 1-454).
T3 sequence: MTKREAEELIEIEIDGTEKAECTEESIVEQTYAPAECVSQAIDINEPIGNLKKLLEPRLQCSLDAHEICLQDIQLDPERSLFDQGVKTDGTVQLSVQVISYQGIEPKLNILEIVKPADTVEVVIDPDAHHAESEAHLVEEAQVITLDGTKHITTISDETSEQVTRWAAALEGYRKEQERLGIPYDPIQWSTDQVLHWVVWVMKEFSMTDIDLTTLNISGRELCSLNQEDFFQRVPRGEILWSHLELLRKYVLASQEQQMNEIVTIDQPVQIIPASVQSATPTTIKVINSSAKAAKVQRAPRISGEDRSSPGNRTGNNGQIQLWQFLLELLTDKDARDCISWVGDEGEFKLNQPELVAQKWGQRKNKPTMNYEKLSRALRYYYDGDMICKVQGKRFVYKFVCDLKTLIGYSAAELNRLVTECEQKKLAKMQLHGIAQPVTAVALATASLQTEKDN
Particulars: protein: recombinant; tags: N-terminal GST; dsDNA, one strand shown. Summed up:
as §1

In assay [4] the target is ELF1 (Homo sapiens, UniProt P32519 1-619). Particulars: protein: recombinant; tags: N-terminal GST; dsDNA, one strand shown. A digest of the protocol:
as §1

The target in assay [5] is ETV5 (Homo sapiens, UniProt P41161 1-510). The settings on record: protein: recombinant; tags: N-terminal GST; dsDNA, one strand shown. A digest of the protocol: as §1
In assay [6] the target is HSF1 (Homo sapiens, UniProt Q00613 1-529). The settings on record: protein: recombinant; tags: N-terminal GST; chain copies: 3; dsDNA, one strand shown. Summed up: as §1
The target of assay [7] is T4, SPIC (Homo sapiens, UniProt Q8N5J4 1-248).
T4 sequence: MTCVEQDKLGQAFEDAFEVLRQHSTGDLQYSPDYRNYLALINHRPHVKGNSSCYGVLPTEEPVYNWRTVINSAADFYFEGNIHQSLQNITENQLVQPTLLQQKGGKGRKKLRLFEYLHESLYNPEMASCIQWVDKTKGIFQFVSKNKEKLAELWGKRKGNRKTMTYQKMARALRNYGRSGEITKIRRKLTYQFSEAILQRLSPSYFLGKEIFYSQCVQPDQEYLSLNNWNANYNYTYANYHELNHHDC
Particulars: protein: recombinant; tags: N-terminal GST; dsDNA, one strand shown. A digest of the protocol:
as §1

In assay [8] the target is ELF4 (Homo sapiens, UniProt Q99607 1-663). The settings on record: protein: recombinant; tags: N-terminal GST; dsDNA, one strand shown. Summed up: as §1
Assay [9] concerns the target T5, ELK4 (Homo sapiens, UniProt P28324-2 1-405).
T5 sequence: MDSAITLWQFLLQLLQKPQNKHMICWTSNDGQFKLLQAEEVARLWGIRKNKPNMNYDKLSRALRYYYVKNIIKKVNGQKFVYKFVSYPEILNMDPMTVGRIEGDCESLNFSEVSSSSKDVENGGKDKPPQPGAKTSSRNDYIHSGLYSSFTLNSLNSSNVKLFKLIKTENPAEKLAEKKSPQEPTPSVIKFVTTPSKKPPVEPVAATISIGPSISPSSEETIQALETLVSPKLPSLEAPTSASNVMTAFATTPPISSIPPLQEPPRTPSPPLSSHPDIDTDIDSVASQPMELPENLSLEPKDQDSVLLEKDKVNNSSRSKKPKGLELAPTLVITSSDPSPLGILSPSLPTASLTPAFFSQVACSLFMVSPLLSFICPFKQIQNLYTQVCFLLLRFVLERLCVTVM
Particulars: protein: recombinant; tags: N-terminal GST; dsDNA, one strand shown. Summed up: as §1

The target in assay [10] is T6, ETV2 (Homo sapiens, UniProt O00321 1-342).
T6 sequence: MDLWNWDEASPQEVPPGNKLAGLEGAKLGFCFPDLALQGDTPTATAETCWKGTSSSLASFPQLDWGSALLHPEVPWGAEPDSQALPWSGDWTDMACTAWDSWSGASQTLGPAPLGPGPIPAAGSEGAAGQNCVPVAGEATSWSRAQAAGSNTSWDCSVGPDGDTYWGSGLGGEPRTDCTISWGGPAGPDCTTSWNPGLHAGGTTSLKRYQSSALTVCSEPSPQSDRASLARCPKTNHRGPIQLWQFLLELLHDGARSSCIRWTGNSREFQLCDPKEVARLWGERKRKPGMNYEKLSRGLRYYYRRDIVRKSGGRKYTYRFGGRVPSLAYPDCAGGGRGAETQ
Particulars: protein: recombinant; tags: N-terminal GST; dsDNA, one strand shown. A digest of the protocol:
as §1

For assay [11], the target named is ETV1 (Homo sapiens, UniProt P50549 1-477). The settings on record: protein: recombinant; tags: N-terminal GST; dsDNA, one strand shown. A digest of the protocol:
as §1

In assay [12] the target is T7, EHF (Homo sapiens, UniProt Q9NZC4 1-300).
T7 sequence: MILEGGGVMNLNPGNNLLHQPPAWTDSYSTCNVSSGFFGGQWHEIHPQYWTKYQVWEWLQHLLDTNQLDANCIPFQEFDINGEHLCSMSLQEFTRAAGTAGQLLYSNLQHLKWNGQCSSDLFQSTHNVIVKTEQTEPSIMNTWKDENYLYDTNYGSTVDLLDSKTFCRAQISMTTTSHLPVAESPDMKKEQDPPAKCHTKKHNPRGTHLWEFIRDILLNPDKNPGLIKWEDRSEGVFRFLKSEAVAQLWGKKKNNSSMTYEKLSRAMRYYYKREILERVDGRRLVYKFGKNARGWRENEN
The settings on record: protein: recombinant; tags: N-terminal GST; dsDNA, one strand shown. A digest of the protocol: as §1

In assay [13] the target is T8, ELK3 (Homo sapiens, UniProt P41970 1-407).
T8 sequence: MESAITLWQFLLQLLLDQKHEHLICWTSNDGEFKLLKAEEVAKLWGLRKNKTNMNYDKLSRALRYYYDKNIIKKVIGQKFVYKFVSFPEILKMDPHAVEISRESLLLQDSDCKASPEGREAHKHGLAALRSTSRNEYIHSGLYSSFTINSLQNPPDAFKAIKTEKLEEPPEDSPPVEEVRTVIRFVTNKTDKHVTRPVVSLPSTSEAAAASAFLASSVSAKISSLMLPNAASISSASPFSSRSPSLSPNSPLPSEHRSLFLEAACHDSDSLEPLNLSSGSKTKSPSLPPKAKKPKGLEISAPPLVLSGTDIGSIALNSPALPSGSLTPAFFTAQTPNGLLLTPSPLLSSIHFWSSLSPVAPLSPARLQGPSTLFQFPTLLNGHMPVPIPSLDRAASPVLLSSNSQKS
Particulars: protein: recombinant; tags: N-terminal GST; dsDNA, one strand shown. Summed up:
as §1

For assay [14], the target named is T9, FEV (Homo sapiens, UniProt Q99581 1-238).
T9 sequence: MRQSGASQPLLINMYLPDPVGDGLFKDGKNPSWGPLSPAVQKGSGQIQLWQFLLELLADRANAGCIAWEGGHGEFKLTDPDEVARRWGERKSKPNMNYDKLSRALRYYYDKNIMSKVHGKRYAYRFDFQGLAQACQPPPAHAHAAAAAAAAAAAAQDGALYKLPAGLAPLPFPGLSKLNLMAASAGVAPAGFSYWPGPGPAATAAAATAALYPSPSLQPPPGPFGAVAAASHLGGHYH
The settings on record: protein: recombinant; tags: N-terminal GST; dsDNA, one strand shown. Summed up:
as §1

Assay [15] addresses CRX (Homo sapiens, UniProt O43186 1-299). The settings on record: protein: recombinant; tags: N-terminal GST; dsDNA, one strand shown. Summed up: as §1

ELF4, sequence (Q99607 whole entry): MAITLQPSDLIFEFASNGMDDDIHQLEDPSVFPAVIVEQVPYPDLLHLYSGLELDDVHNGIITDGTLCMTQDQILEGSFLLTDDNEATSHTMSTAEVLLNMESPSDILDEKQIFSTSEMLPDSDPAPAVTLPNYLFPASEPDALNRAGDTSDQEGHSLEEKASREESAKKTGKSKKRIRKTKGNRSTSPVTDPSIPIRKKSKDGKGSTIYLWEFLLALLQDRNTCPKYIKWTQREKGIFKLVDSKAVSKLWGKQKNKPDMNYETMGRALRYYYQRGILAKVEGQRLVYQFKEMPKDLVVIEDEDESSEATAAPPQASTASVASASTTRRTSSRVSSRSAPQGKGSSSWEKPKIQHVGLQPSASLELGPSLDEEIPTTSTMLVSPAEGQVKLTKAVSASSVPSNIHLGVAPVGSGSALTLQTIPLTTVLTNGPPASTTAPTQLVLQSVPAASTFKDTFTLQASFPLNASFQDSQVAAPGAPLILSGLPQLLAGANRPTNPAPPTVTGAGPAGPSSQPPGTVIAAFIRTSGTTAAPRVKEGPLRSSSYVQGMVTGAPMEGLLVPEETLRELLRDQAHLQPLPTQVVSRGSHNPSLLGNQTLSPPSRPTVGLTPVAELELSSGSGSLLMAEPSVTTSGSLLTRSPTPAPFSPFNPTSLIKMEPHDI
ETV5, sequence (P41161 whole entry): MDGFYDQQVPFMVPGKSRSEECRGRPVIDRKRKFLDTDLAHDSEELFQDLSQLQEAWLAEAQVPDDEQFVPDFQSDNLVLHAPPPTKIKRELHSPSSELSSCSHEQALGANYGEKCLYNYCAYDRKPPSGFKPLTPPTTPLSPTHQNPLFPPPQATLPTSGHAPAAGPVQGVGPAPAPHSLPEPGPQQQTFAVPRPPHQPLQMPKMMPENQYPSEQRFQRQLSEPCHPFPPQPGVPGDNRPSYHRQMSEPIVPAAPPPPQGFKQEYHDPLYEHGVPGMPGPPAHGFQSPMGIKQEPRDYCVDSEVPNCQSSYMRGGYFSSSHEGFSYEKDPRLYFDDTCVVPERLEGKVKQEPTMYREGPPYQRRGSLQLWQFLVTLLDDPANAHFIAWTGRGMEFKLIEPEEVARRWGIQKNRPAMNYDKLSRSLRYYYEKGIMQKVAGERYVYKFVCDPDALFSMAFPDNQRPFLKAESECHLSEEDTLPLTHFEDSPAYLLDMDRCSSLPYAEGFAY
ELF1, sequence (P32519 whole entry): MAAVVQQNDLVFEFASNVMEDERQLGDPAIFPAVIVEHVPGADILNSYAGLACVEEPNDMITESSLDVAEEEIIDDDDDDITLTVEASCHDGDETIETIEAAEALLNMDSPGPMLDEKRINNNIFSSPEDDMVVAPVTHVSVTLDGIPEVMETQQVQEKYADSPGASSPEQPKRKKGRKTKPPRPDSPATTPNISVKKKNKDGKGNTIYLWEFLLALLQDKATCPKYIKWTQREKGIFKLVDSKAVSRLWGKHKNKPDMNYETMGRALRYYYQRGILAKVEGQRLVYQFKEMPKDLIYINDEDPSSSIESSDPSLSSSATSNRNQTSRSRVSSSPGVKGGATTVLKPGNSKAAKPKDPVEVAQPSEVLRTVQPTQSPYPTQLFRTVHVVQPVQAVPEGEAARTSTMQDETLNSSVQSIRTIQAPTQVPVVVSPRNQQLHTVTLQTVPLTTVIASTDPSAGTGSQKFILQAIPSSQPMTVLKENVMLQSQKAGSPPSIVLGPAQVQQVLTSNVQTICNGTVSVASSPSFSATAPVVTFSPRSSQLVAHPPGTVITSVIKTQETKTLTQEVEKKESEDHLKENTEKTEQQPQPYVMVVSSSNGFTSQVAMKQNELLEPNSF
ETV1, sequence (P50549 whole entry): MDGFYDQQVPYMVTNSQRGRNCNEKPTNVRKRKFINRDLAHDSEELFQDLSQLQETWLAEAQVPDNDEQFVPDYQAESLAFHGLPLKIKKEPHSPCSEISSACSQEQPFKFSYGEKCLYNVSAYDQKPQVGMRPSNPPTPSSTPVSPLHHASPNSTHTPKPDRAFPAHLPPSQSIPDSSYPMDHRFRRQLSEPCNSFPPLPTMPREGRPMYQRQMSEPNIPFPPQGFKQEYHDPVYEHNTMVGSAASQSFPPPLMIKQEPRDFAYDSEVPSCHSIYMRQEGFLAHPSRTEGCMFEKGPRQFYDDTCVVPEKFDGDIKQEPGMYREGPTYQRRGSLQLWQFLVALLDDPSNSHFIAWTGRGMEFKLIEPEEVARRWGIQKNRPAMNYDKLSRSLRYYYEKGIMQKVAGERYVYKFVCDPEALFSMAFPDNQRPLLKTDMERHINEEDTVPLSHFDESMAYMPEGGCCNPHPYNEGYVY
HSF1, sequence (Q00613 whole entry): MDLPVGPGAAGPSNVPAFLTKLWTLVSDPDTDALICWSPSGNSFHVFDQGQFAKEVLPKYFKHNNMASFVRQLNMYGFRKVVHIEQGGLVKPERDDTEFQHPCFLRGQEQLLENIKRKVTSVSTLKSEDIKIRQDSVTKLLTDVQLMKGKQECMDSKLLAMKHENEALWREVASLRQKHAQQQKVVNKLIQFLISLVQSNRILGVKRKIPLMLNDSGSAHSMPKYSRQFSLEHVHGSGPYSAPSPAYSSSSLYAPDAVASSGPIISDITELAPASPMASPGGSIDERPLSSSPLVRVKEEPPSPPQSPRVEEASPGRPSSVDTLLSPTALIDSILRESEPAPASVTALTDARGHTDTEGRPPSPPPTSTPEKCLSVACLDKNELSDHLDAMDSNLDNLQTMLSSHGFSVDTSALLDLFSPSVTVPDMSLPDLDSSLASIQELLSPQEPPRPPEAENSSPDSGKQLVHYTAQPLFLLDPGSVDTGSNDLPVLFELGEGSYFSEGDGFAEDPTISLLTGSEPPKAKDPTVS
CRX, sequence (O43186 whole entry): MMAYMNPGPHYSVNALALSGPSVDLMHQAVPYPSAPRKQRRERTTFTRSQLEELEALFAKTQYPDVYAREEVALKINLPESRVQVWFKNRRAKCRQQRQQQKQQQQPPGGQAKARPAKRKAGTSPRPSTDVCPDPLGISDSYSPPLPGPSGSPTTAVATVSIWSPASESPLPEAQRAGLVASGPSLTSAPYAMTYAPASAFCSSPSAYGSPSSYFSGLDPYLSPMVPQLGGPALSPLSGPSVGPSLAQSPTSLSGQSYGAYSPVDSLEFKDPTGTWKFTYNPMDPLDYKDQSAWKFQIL

In the case of GAATAC, the binding signal was 1.1 fold enrichment (6-mer frequency, TF over GST control) in [1]; 1.1 fold enrichment (6-mer frequency, TF over GST control) in assay [2]; 1.11 fold enrichment (6-mer frequency, TF over GST control) in [3]; 1.08 fold enrichment (6-mer frequency, TF over GST control) in [4]; 1.01 fold enrichment (6-mer frequency, TF over GST control) in assay [5]; 1.16 fold enrichment (6-mer frequency, TF over GST control) in assay [6]. Also, the binding signal in assay [7] is 1.06 fold enrichment (6-mer frequency, TF over GST control); in assay [8] it was 1.01 fold enrichment (6-mer frequency, TF over GST control); in [9], 1.05 fold enrichment (6-mer frequency, TF over GST control); in assay [10], 1.05 fold enrichment (6-mer frequency, TF over GST control); in [11], 1.09 fold enrichment (6-mer frequency, TF over GST control).

On to TTGGCT, for which the binding signal in [1] is 1.15 fold enrichment (6-mer frequency, TF over GST control); in assay [2], 1.07 fold enrichment (6-mer frequency, TF over GST control); in assay [4] it was 1.13 fold enrichment (6-mer frequency, TF over GST control); in [12], 1.12 fold enrichment (6-mer frequency, TF over GST control); in [13] it was 1 fold enrichment (6-mer frequency, TF over GST control); in [14], 1.17 fold enrichment (6-mer frequency, TF over GST control). Besides, the binding signal is 1.05 fold enrichment (6-mer frequency, TF over GST control) in assay [5]; 1.03 fold enrichment (6-mer frequency, TF over GST control) in assay [6]; 1.02 fold enrichment (6-mer frequency, TF over GST control) in assay [7]; 1.08 fold enrichment (6-mer frequency, TF over GST control) in assay [8]; 1.21 fold enrichment (6-mer frequency, TF over GST control) in [9]; 1.07 fold enrichment (6-mer frequency, TF over GST control) in [10]. In addition, the binding signal was 1.33 fold enrichment (6-mer frequency, TF over GST control) in [15] and 1.02 fold enrichment (6-mer frequency, TF over GST control) in [11].
